# From PubChem BioAssay (Tox21)
# Where “and” joins values, the source holds several entries; their conditions need not be identical. Equal values may be shown once. Records with an inconclusive call do not appear. Calls of active or inactive are those of the source. Calls come from the whole dose curve; as a rule, active = well fitted cell-killing curve with a large enough effect in the repeat runs; inconclusive = weak or mixed curves, or effect the other way; inactive = no such curve, though single readings can be large or run the other way.
# Assay: qHTS assay to identify small molecule antagonists of the retinoid-related orphan receptor gamma (ROR-gamma) signaling pathway - cell viability counter screen (AID 1159520); note: nearly all actives have a fitted effect of over 50% in size
# Conditions: Tet-on RORgamma CHO cells viability, ATP luminescence, 16 h; series mostly up to 92.4 µM; activity, negative = cytotoxicity: at the top concentration
# From the text: U.S. Tox21 Program National Center for Advancing Translational Sciences [NCATS] NIH Chemical Genomics Center [NCGC] U.S. Environmental Protection Agency [EPA] National Institutes of Environmental Health Sciences [NIEHS] National Toxicology Program [NTP] U.S. Food and Drug Administration [FDA] Tox21 Assay Overview: Nuclear steroid hormone receptors are involved in many biological processes including inflammatory responses, cell proliferation, and apoptosis. Environmental factors or compounds disrupting these nuclear receptor pathways and gene expression may promote susceptibility to immunotoxicants and autoimmune diseases. One important group of these expression factors are the retinoid-related orphan receptors. To assess compounds that may interfere with the retinoid-related orphan receptor gamma (ROR-gamma) transcription factor, a cell-based luciferase assay was used. The CHO cell-based assay utilizes a TET-inducible ROR expression factor and ROR response element-LUC reporter gene. Reporter gene activity was induced using Doxycycline Hyclate and measured after 16 hr incubation. Tet-on ROR gamma CHO cells were used to screen against the Tox21 10K compound library for cytotoxicity by measuring the viability of the cells based on the quantitation of the ATP.
# Tox21 Assay Protocol Summary: Tet-on ROR gamma CHO cells were dispensed at 1,000 cells in 4 uL of culture medium per well into white wall/solid bottom 1536-well plates using a Multidrop Combi (Thermo Scientific, Waltham, MA) dispenser. Following incubation at 37 C and 5% CO2 for 4 hr, 23 nL of compounds dissolved in DMSO, positive controls or DMSO only were transferred by a Pintool station (Kalypsys, San Diego, CA) and after 2 hr incubation at 37 C, one ul of 1 uM (final concentration) of Doxycycline Hyclate was added to all the wells by using a Flying Reagent Dispenser (FRD) (Aurora Discovery, San Diego, CA). After 16 hr incubation at 37 C and 5% CO2, 5 uL of CellTiter-Glo reagent (Promega Corporation, Madison, WI) was added to each assay plate using FRD. After 30 min incubation at room temperature, luminescence was quantified on a ViewLux plate reader (Perkin Elmer, Waltham, MA).
# % is set by controls: 0 for no effect and ±100 for the full control effect; potency is the fitted concentration of half-maximal effect.
SMILES,"activity, negative = cytotoxicity",Potency
C[C@@H]1CC2=CC(=O)CC[C@@H]2[C@H]2CC[C@@]3(C)[C@@H](CC[C@]3(C)O)[C@@H]21,-9.18% [at 42.5 µM] (inactive),–
ClC1=C(Cl)[C@]2(Cl)[C@H]3[C@H]([C@@H]4C=C[C@H]3C4)[C@@]1(Cl)C2(Cl)Cl,–,61 µM (active)
O=[N+]([O-])c1cc(C(F)(F)F)c(Cl)c([N+](=O)[O-])c1Nc1ncc(C(F)(F)F)cc1Cl,–,4.86 µM (active)
C[N+]1(C)[C@@H]2CC[C@H]1CC(OC(=O)C(CO)c1ccccc1)C2 (stereo not given in full),-1.71% [at 42.5 µM] (inactive),–
CN1C(=O)[C@@H](NC(=O)c2cc3ccccc3[nH]2)N=C(c2ccccc2)c2ccccc21,-11.2% [at 42.5 µM] (inactive),–
CNC(=O)CSP(=O)(OC)OC,4.79% (inactive),–
[C-]1=CC=CC1.[Cl][Zr+2][Cl].c1cc[cH-]c1,0.305% (inactive),–
O=C(N[C@H]1N=C(c2ccccc2F)c2cccc3c2N(CC3)C1=O)c1cc2ccccc2[nH]1,0.204% [at 42.5 µM] (inactive),–
CNN,1.78% (inactive),–
O=C1C(Cl)=C(Cl)C(=O)C(Cl)=C1Cl,–,15.3 µM (active)
CCOP(=S)(OCC)Oc1cc(C)nc(N(CC)CC)n1,-11.3% (inactive),–
[O]=[Cr](=[O])([OH])[O][Cr](=[O])(=[O])[OH],–,5.5 µM (active) and 2.43 µM (active)
CCOC(=O)Cc1ccccc1,-0.196% (inactive),–
Clc1c(Cl)c(Cl)c(Cl)c(Cl)c1Cl,5.16% [at 8.39 µM] (inactive),–
COC(=O)c1ccccc1S(=O)(=O)NC(=O)Nc1nc(C)nc(OC)n1,0.486% (inactive),–
C=CC(=O)[O][Sn]([CH2]CCC)([CH2]CCC)[CH2]CCC,–,1.09 µM (active)
ClCBr,3.94% (inactive),–
CN/C(=N\[N+](=O)[O-])NCc1cnc(Cl)s1,-3.24% (inactive),–
CC(C)N(C(=O)CCl)c1ccccc1,–,27.3 µM (active) and 30.6 µM (active)
O=NN(CCO)CCO,6.77% (inactive),–

SMILES,"activity, negative = cytotoxicity",Potency
c1csc(-c2ccc(-c3cccs3)s2)c1,-2.38% (inactive),–
c1ccc2c(c1)cc1ccc3cccc4ccc2c1c34,-12.7% (inactive),–
CCC[CH2][Sn]([CH2]CCC)([CH2]CCC)[O][Sn]([CH2]CCC)([CH2]CCC)[CH2]CCC,–,0.336 µM (active)
CCN(CC)CCc1c[nH]c2ccccc12,-0.126% (inactive),–
CCC[CH2][Sn]([CH2]CCC)([O]C(C)=O)[O]C(C)=O,–,0.0978 µM (active)
ClC(Cl)C(Cl)(Cl)Cl,-0.404% (inactive),–
CCC1(CC)C(=O)N=C(O)NC1=O,0.532% (inactive),–
CC(=O)[O-].CC(=O)[O-].O.O.O.[Pb+2],11.7% (inactive),–
CCOP(=S)(OCC)SC(CCl)N1C(=O)c2ccccc2C1=O (stereo not given),-19.3% (inactive),–
COc1ccc2[nH]cc(CCN(C(C)C)C(C)C)c2c1,1.24% (inactive),–
CC(=O)[O-].CC(=O)[O-].CC(=O)[O-].[Sb+3],1.09% [at 3.27 µM] (inactive),–
CCOP(=O)(Sc1ccccc1)Sc1ccccc1,-13.6% (inactive),–
Brc1ccc(Oc2ccc(Br)cc2Br)c(Br)c1,-26.3% (inactive),–
CC(Cc1ccccc1)N(C)Cc1ccco1 (stereo not given),0.616% [at 42.5 µM] (inactive),–
CC1=C2C[C@H]3[C@@H](CC=C4C[C@@H](O)CC[C@@]43C)[C@@H]2CC[C@]12O[C@@H]1C[C@H](C)CN[C@H]1[C@H]2C,-11.8% [at 42.5 µM] (inactive),–
O=C(N[C@@H]1N=C(c2ccccc2F)c2cccc3c2N(CC3)C1=O)c1cc2ccccc2[nH]1,-7.49% [at 42.5 µM] (inactive),–
CNC(=O)Oc1cc(C)cc(C(C)C)c1,-11% (inactive),–
Nc1ccc(Cl)cc1C(=O)c1ccccc1F,-11.1% [at 42.5 µM] (inactive),–
CCNc1nc(NC(C)C(C)C)nc(SC)n1 (stereo not given),7.1% (inactive),–
Cc1cccc(Cc2cnc[nH]2)c1C,2.45% [at 42.5 µM] (inactive),–
